Test in all cases: DAPPL (digital affinity profiling via proximity ligation, sequencing); 10 mM Tris-HCl pH 7.5, 50 mM NaCl, 1 mM DTT, 4% glycerol, room temperature, 30 min; GST-TFs on glutathione beads, 16-mer random dsDNA library, 0.1% formaldehyde crosslink after washing; high values mean tight binding
In experiment [1] the target is T1, FLI1 (Homo sapiens, UniProt Q01543 1-452).
T1 sequence: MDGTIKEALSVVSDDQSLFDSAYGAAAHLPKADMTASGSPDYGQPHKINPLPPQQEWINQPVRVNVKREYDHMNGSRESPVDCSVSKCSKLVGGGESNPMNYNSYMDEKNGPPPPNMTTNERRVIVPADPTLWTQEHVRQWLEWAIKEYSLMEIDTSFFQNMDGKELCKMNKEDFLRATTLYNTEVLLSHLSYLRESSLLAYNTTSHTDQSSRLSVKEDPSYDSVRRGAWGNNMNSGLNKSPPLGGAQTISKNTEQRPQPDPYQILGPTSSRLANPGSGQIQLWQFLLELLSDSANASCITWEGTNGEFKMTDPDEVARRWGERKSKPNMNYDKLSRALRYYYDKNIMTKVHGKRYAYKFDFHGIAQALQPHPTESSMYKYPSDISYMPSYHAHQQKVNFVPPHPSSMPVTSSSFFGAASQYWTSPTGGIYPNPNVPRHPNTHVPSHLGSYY
Particulars: protein: recombinant; tags: N-terminal GST; dsDNA, one strand shown. The procedure, abridged: (§1)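 In yeast, human transcription factors were expressed with a GST fusion, then pulled down on glutathione beads and given DNA barcodes. Pooled with a tag-only sample, they were exposed to 200 nmole of a 16-mer random double-stranded DNA library (Tris/NaCl/DTT/glycerol buffer, room temperature, 30 min), washed, crosslinked with 0.1% formaldehyde, proximity-ligated using BsaI/T4 ligase for 1 h at 37 °C, PCR-amplified and read on an Illumina NextSeq500. Each hexamer's frequency of reads for a factor, divided by the matching frequency for the tag-only sample, gives the binding signal.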

Experiment [2] concerns the target T2, ELK1 (Homo sapiens, UniProt P19419 1-428).
T2 sequence: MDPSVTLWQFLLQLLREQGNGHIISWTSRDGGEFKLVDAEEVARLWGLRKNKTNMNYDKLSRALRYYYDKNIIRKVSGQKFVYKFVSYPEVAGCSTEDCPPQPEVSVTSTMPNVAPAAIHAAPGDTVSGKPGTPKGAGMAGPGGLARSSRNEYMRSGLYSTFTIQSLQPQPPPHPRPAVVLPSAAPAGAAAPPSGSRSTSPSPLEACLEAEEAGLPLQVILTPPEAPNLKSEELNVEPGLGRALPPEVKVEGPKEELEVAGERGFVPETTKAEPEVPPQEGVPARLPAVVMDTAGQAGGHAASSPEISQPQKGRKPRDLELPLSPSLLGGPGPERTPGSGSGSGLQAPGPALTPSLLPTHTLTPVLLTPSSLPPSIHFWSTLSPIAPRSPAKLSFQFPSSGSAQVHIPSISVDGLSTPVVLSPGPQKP
Particulars: protein: recombinant; tags: N-terminal GST; dsDNA, one strand shown. An outline of the steps:
as §1

Experiment [3] deals with T3, GABPA (Homo sapiens, UniProt Q06546 1-454).
T3 sequence: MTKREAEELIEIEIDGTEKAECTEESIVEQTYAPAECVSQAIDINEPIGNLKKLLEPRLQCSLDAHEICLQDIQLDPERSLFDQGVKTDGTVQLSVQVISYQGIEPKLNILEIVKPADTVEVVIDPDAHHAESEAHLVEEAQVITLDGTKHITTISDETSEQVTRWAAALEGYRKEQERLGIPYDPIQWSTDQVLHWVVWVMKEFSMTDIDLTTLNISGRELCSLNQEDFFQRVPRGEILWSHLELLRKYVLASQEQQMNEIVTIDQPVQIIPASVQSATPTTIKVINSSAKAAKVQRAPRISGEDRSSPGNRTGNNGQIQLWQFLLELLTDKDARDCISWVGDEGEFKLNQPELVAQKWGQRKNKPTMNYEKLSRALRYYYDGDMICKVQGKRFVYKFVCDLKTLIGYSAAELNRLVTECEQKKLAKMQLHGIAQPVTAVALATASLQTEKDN
The conditions noted are these: protein: recombinant; tags: N-terminal GST; dsDNA, one strand shown. The procedure, abridged:
as §1

Experiment [4] has as its target T4, ERG (Homo sapiens, UniProt P11308 1-479).
T4 sequence: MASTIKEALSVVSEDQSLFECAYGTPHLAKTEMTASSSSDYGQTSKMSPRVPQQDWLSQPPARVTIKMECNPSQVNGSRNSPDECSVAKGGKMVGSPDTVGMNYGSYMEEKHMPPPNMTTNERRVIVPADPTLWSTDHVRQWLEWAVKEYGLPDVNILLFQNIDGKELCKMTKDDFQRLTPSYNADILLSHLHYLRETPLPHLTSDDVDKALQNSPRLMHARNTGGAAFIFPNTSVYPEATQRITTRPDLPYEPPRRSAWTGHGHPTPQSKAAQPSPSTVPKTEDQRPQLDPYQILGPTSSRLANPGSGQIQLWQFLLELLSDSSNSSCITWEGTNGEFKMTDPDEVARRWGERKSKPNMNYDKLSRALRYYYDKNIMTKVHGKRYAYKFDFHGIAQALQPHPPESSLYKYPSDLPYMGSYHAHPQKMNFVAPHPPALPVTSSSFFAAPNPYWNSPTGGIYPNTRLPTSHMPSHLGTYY
Particulars: protein: recombinant; tags: N-terminal GST; dsDNA, one strand shown. The procedure, abridged:
as §1

The target in experiment [5] is ELF1 (Homo sapiens, UniProt P32519 1-619). The conditions noted are these: protein: recombinant; tags: N-terminal GST; dsDNA, one strand shown. The procedure, abridged: as §1
Chain of ELF1 (P32519 whole entry): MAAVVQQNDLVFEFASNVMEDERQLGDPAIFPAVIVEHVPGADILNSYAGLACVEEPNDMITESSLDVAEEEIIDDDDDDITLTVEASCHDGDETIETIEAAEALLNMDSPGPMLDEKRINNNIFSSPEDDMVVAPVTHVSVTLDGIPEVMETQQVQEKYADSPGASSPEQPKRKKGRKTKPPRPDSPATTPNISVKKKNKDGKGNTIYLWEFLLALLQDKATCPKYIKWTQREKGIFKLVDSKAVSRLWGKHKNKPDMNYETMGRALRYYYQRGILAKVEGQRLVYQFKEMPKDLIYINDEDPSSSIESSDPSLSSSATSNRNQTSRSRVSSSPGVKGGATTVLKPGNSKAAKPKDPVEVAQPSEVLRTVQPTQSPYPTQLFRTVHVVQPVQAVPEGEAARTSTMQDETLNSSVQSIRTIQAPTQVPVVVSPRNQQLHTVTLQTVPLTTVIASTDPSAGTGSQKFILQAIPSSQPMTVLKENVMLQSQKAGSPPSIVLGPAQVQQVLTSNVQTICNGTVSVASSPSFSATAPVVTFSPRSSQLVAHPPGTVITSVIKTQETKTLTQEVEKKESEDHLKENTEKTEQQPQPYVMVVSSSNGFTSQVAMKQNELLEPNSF
The target of experiment [6] is T5, EHF (Homo sapiens, UniProt Q9NZC4 1-300).
T5 sequence: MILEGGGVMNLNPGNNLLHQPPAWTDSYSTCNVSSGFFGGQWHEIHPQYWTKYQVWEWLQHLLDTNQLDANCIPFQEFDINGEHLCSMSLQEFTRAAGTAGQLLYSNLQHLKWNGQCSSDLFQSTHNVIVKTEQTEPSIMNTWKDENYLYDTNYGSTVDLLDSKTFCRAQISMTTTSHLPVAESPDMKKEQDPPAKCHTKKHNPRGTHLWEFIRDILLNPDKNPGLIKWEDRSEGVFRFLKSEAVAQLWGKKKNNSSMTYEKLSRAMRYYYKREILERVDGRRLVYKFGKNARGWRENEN
The conditions noted are these: protein: recombinant; tags: N-terminal GST; dsDNA, one strand shown. An outline of the steps:
as §1

For experiment [7], the target named is SPI1 (Homo sapiens, UniProt P17947 1-270). Particulars: protein: recombinant; tags: N-terminal GST; dsDNA, one strand shown. An outline of the steps:
as §1

Experiment [8] addresses SPIB (Homo sapiens, UniProt Q01892 1-262). The conditions noted are these: protein: recombinant; tags: N-terminal GST; dsDNA, one strand shown. An outline of the steps:
as §1

Experiment [9] addresses T6, ELK3 (Homo sapiens, UniProt P41970 1-407).
T6 sequence: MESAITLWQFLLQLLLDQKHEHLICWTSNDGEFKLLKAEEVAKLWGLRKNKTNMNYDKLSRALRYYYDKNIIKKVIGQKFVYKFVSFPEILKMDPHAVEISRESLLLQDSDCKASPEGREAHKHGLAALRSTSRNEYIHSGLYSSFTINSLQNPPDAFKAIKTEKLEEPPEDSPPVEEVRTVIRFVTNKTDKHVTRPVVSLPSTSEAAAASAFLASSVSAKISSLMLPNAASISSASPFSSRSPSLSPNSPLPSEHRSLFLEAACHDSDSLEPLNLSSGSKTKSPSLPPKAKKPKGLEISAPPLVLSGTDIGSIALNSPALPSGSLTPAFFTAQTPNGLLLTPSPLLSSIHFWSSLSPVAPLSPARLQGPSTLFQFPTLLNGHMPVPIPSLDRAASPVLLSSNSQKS
Particulars: protein: recombinant; tags: N-terminal GST; dsDNA, one strand shown. An outline of the steps: as §1

Experiment [10] concerns the target T7, FEV (Homo sapiens, UniProt Q99581 1-238).
T7 sequence: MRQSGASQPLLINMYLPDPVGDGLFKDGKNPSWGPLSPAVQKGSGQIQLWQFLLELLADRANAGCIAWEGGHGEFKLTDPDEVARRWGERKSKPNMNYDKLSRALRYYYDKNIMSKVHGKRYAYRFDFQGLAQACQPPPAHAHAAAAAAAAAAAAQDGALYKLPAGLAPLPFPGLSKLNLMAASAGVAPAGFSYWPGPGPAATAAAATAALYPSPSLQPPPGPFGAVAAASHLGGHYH
The conditions noted are these: protein: recombinant; tags: N-terminal GST; dsDNA, one strand shown. The procedure, abridged: as §1

In experiment [11] the target is ETV5 (Homo sapiens, UniProt P41161 1-510). The conditions noted are these: protein: recombinant; tags: N-terminal GST; dsDNA, one strand shown. The procedure, abridged:
as §1

For experiment [12], the target named is HSF1 (Homo sapiens, UniProt Q00613 1-529). Particulars: protein: recombinant; tags: N-terminal GST; chain copies: 3; dsDNA, one strand shown. An outline of the steps: as §1
Chain of HSF1 (Q00613 whole entry): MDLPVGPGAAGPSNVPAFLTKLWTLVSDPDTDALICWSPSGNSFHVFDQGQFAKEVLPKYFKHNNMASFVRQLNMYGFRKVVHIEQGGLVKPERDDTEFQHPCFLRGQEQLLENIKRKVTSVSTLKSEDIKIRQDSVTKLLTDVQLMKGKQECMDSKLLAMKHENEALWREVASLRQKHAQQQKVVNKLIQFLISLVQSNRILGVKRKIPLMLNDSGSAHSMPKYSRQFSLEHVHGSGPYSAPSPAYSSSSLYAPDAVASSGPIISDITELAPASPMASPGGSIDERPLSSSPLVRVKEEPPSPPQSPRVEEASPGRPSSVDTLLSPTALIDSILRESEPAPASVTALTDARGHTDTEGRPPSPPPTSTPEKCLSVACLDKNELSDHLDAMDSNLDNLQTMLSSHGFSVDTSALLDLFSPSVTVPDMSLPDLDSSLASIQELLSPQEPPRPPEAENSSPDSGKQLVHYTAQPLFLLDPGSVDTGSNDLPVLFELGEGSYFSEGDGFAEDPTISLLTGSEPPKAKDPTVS
Experiment [13] deals with T8, SPIC (Homo sapiens, UniProt Q8N5J4 1-248).
T8 sequence: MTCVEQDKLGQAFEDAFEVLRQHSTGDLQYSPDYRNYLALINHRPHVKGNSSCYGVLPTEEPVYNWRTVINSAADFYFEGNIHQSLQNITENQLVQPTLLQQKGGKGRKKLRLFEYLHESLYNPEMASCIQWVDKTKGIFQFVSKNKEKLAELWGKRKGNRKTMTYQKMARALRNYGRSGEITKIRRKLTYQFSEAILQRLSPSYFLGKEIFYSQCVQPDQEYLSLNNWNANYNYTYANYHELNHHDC
The conditions noted are these: protein: recombinant; tags: N-terminal GST; dsDNA, one strand shown. An outline of the steps:
as §1

Experiment [14] deals with ELF4 (Homo sapiens, UniProt Q99607 1-663). Particulars: protein: recombinant; tags: N-terminal GST; dsDNA, one strand shown. An outline of the steps: as §1
Chain of ELF4 (Q99607 whole entry): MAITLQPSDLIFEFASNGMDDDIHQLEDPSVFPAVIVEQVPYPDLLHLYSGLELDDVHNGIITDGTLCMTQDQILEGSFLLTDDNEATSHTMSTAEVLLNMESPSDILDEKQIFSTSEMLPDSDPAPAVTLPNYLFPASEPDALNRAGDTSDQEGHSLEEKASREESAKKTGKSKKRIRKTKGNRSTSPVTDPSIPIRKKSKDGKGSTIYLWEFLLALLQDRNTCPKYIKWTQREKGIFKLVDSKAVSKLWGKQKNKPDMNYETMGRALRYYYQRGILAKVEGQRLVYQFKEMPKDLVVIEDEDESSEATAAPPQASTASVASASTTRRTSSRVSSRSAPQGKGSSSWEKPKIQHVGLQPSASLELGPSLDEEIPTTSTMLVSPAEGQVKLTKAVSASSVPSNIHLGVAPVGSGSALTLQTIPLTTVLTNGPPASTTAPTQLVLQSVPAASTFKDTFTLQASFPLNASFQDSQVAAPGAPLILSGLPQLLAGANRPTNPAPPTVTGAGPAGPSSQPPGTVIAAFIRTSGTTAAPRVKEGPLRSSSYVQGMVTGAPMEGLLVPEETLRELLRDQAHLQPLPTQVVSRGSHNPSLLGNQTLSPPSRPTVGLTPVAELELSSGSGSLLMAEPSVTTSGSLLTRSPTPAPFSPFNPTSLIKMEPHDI
In experiment [15] the target is T9, ELK4 (Homo sapiens, UniProt P28324-2 1-405).
T9 sequence: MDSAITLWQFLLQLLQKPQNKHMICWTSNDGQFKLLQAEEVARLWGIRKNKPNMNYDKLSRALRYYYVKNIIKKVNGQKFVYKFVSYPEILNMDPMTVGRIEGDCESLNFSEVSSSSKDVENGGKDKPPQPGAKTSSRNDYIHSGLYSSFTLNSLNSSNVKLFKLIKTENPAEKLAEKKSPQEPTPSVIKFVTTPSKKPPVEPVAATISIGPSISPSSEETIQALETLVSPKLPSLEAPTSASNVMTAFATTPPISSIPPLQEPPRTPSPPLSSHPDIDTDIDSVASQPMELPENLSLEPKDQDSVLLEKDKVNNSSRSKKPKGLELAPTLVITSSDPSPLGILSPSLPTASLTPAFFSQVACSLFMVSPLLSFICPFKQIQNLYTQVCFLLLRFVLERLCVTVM
The conditions noted are these: protein: recombinant; tags: N-terminal GST; dsDNA, one strand shown. An outline of the steps:
as §1

Experiment [16] deals with T10, ETV2 (Homo sapiens, UniProt O00321 1-342).
T10 sequence: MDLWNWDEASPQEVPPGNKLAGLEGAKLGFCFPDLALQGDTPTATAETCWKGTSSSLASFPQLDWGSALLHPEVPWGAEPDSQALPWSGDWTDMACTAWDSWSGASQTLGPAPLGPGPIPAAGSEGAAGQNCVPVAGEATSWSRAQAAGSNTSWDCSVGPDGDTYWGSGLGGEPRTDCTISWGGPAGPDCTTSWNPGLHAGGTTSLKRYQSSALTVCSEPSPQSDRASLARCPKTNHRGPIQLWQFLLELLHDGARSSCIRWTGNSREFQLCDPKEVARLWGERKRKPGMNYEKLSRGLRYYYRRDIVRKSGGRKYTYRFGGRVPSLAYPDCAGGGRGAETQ
The conditions noted are these: protein: recombinant; tags: N-terminal GST; dsDNA, one strand shown. The procedure, abridged:
as §1

The target in experiment [17] is T11, ELF3 (Homo sapiens, UniProt P78545 1-371).
T11 sequence: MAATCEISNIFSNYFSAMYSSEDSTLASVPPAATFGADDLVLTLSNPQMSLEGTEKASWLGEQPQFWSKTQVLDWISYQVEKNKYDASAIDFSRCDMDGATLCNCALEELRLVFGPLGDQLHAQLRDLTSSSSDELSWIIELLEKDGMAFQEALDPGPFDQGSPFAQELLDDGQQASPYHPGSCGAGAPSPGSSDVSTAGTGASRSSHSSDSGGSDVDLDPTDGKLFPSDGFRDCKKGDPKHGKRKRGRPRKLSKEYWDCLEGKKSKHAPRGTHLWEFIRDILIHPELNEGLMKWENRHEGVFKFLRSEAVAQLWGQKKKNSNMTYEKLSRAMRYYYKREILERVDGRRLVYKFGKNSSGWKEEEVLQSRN
The conditions noted are these: protein: recombinant; tags: N-terminal GST; dsDNA, one strand shown. The procedure, abridged:
as §1

For experiment [18], the target named is CRX (Homo sapiens, UniProt O43186 1-299). The conditions noted are these: protein: recombinant; tags: N-terminal GST; dsDNA, one strand shown. An outline of the steps: as §1
Chain of CRX (O43186 whole entry): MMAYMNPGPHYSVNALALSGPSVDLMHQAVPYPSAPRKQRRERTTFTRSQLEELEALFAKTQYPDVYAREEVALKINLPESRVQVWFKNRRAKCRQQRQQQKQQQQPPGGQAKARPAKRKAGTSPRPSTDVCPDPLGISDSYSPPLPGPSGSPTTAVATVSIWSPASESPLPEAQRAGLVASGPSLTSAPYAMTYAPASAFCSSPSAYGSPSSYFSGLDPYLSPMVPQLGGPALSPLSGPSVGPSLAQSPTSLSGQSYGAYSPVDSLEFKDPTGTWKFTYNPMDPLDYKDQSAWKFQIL
In experiment [19] the target is ETV1 (Homo sapiens, UniProt P50549 1-477). Particulars: protein: recombinant; tags: N-terminal GST; dsDNA, one strand shown. The procedure, abridged:
as §1

Chain of ETV1 (P50549 whole entry): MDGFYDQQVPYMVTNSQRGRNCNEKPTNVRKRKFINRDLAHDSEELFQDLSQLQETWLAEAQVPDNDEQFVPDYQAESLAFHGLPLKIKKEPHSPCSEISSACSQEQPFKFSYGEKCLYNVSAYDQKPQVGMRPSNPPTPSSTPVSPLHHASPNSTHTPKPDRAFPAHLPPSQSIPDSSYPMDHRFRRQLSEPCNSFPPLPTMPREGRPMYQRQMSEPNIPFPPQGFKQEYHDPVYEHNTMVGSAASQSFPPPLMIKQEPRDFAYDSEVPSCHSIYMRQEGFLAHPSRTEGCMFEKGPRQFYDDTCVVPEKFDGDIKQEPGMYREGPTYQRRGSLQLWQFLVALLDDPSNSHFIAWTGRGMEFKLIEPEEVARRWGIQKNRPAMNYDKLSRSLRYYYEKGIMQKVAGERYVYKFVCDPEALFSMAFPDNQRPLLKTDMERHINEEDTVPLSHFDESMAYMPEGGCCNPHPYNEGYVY
Chain of SPIB (Q01892 whole entry): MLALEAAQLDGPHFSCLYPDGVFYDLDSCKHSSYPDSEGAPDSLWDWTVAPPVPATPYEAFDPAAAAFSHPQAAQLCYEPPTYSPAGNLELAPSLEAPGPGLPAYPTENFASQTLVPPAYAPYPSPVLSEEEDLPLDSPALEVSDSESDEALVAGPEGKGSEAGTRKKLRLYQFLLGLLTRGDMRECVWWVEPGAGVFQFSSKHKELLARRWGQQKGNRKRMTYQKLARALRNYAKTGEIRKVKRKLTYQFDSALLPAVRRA
Chain of ETV5 (P41161 whole entry): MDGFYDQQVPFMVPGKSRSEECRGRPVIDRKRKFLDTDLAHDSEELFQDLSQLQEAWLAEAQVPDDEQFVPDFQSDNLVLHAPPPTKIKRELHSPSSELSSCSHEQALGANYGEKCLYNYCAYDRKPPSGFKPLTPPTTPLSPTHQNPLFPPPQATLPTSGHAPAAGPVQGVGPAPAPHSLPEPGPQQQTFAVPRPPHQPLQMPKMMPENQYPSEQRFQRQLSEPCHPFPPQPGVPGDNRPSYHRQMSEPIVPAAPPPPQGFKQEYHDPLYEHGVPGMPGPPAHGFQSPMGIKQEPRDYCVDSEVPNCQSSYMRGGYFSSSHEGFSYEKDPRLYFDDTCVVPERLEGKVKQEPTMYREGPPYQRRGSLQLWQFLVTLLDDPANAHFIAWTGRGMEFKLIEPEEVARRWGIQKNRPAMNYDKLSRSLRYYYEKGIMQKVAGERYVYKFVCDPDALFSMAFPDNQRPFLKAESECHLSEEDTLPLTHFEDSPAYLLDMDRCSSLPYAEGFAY

On to CCTGCG, for which the binding signal in experiment [1] is 1.27 fold enrichment (6-mer frequency, TF over GST control); in experiment [2], 1.34 fold enrichment (6-mer frequency, TF over GST control); in experiment [3] it was 1.39 fold enrichment (6-mer frequency, TF over GST control); in [4] it was 1.27 fold enrichment (6-mer frequency, TF over GST control); in [5], 1.38 fold enrichment (6-mer frequency, TF over GST control); in [6], 1.31 fold enrichment (6-mer frequency, TF over GST control). Also, the binding signal was 1.23 fold enrichment (6-mer frequency, TF over GST control) in [7]; 1.35 fold enrichment (6-mer frequency, TF over GST control) in experiment [8]; 1.22 fold enrichment (6-mer frequency, TF over GST control) in experiment [9]; 1.28 fold enrichment (6-mer frequency, TF over GST control) in [10]; 1.27 fold enrichment (6-mer frequency, TF over GST control) in [11]; 1.1 fold enrichment (6-mer frequency, TF over GST control) in experiment [12]. In addition, the binding signal was 1.12 fold enrichment (6-mer frequency, TF over GST control) in experiment [13]; 1.32 fold enrichment (6-mer frequency, TF over GST control) in experiment [14]; 1.37 fold enrichment (6-mer frequency, TF over GST control) in experiment [15]; 1.41 fold enrichment (6-mer frequency, TF over GST control) in [16]; 1.23 fold enrichment (6-mer frequency, TF over GST control) in experiment [17]; 1.05 fold enrichment (6-mer frequency, TF over GST control) in experiment [18]. Besides, in [19], the binding signal was 1.39 fold enrichment (6-mer frequency, TF over GST control).
